HEK293 cAMP cs: qHTS Assay for Agonists of the Thyroid Stimulating Hormone Receptor: Activators of Intracellular cAMP Concentrations in Parental HEK 293. 73,000 compounds, 2.5% hits. AID 938, 2007. parental HEK293 CNG cAMP sensor, membrane potential fluorescence. Potency, µM (top dose mostly 57.1 µM), inactives show top-dose activation, most hits filed as activators; note: % of control where 0% means no effect; nearly all actives have a fitted effect of over 55% in size
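Parental HEK 293 cells stably expressing a modified CNG channel (no TSHR) report cAMP rise as membrane depolarization. Membrane potential dye with 100 uM RO 20-1724 was loaded for 60 min at room temperature, then compound added for 30 min; fluorescence read at 590 nm.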
15-hLO inh: qHTS Assay for Inhibitors of 15-hLO (15-human lipoxygenase). Polyunsaturated fatty acid lipoxygenase ALOX15 (Homo sapiens), P16050. 74,000 compounds, 1.4% hits. Potency, µM (top dose mostly 57.1 µM), without a hit: at the highest dose activity change, negative = inhibition, most hits filed as inhibitors. purified 15hLO-1, xylenol orange hydroperoxide absorbance; note: % is set by controls: 0 for no effect and ±100 for the full control effect; nearly all actives have a fitted effect of over 55% in size
Target sequence (P16050 whole entry, looked up): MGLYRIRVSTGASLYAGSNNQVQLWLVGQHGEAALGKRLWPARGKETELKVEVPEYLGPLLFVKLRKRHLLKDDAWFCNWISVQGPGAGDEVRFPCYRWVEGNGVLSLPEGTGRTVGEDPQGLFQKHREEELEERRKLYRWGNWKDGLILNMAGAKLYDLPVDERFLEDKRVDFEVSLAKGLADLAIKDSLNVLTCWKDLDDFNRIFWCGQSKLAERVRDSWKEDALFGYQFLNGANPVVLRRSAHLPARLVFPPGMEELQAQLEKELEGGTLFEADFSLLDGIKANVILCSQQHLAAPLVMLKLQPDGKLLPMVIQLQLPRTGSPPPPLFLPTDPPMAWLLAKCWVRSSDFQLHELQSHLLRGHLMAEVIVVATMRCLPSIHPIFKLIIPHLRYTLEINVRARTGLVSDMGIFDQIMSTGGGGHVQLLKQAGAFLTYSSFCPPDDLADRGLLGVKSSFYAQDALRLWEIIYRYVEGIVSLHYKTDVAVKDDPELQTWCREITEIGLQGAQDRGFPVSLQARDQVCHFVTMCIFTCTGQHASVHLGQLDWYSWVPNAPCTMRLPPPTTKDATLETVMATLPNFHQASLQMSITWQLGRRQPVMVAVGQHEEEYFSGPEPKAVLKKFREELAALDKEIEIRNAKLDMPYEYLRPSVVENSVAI
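Compounds were preincubated 15 min at room temperature with 40 nM purified human enzyme (25 mM Hepes pH 7.5, 0.01% Triton X-100); 50 uM arachidonic acid reacted 6 min. Fe-xylenol orange detection, 30 min, absorbance ratio 573/405 nm.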
FLuc inh: qHTS Assay for Inhibitors of Firefly Luciferase. Luciferin 4-monooxygenase (Photinus pyralis), P08659. purified firefly luciferase, luminescence, 8 min. Potency, µM (top dose mostly 57.1 µM), inactives show at the top dose activity change, negative = inhibition, hits mostly inhibitors. 72,000 compounds, 2.2% hits. AID 411, 2009; note: % is set by controls: 0 for no effect and ±100 for the full control effect; nearly all actives have a fitted effect of over 40% in size
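Compounds were tested as concentration series (qHTS) against purified P. pyralis luciferase with luciferin and 10 uM ATP in 50 mM imidazole pH 7.2, 50 mM KCl, 7 mM MgCl2, 0.01% Tween 20, 0.05% BSA. Luminescence was read after 8 min at ambient temperature.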
Tau filament bind: qHTS Assay for Tau Filament Binding. recombinant tau filaments, thioflavin S fluorescence, 15 h; filaments grown with octadecylsulfate alongside compound. Potency, µM (top dose mostly 57.1 µM), without a hit: at the highest dose activity change, negative = inhibition. 71,000 compounds, 2% hits;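 note: % is set by controls: 0 for no effect and ±100 for the full control effect; actives lower thioflavin S fluorescence by blocking filaments or displacing dye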
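Quantitative HTS: thioflavine S signal from ODS-induced tau filaments, excited at 450 nm, emission 510 nm. Conditions: 1 uM tau, 30 uM ODS, 15 h at 37 C, pH 7.4.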
TSHR ag: qHTS Assay for Agonists of the Thyroid Stimulating Hormone Receptor. Thyrotropin receptor (Homo sapiens), P16473. HEK293-CNG-TSHR cells (CNG channel as cAMP sensor), membrane potential dye, cAMP. Potency, µM (titrated, usually from 57.1 µM), without a hit: at the top dose activation, usual class: activators. 73,000 compounds, 0.48% hits. AID 926, 2007; active = well fitted activation curve with a large enough effect in the main read-out, with a control signal flat, not every such curve was filed as active; inconclusive = small, poorly fitted or top-dose-only effect, or a change in a side signal; inactive = no such curve, though single readings can be large or run the other way; % of control where 0% means no effect;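 note: the control signal comes from parental cells without the receptor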
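HEK 293 cells stably expressing TSHR and a cAMP-gated CNG channel; parental CNG-only cells as counterscreen. Cells preloaded 60 min with membrane potential dye plus 100 uM RO 20-1724, then compound 30 min; fluorescence read at 590 nm.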
Bst PK mod: Pyruvate Kinase. purified pyruvate kinase, luminescence ATP production; ribose 5-phosphate activator present at AC10. Potency, µM. 51,000 compounds, 1.2% hits; in the data active = potency below about 11 µM; inconclusive = mostly about 12 µM to 25 µM;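 the screen sought inhibitors and activators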;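 note: scaled between full activation by ribose 5 phosphate and full inhibition by luteolin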
An asterisk follows results filed as active; ? = inconclusive; nt = not tested or not shown; [ ] = another dose, or the depositor's remark. A selection: hits, their analogues and other compounds. The true share with any hit is near 7.8%. Unless noted, calls come from the whole dose curve; as a rule, active = well fitted curve in the direction sought with a large enough effect; inconclusive = small, poorly fitted or top-dose-only effect, or another doubt; inactive = no such curve, though single readings can be large; an effect the other way counts as inactive or inconclusive. Potency is the fitted concentration of half-maximal effect.

SMILES	HEK293 cAMP cs	15-hLO inh	FLuc inh	Tau filament bind	TSHR ag	Bst PK mod
N#CCSc1nc2c(sc(=S)n2Cc2ccco2)c(=O)n1-c1ccc(F)cc1	?	-14.1%	0.9%	7.6%	?	>57
Clc1ccc(OCc2nn3c(-c4ccncc4)nnc3s2)cc1	31.6µM*	22.7%	0.9%	-8.8%	?	>57
O=C(COc1ccc(Cl)cc1Cl)Nc1ccccn1	16.5%	0.9%	0.0794µM*	11.2%	4.9%	0.131*
NS(=O)(=O)c1ccc(Nc2nc(-c3ccc(O)cc3)cs2)cc1	-4.9%	25.1µM*	-2.7%	17.4%	-13.7%	?
O=C(NCC1CCCO1)[C@@H]1CSC2c3ccccc3C(=O)N21 (stereo partly drawn)	-13.4%	0.6%	-0.1%	-0.1%	-16.2%	>57
Cc1cccc(-c2noc(-c3ccccc3C(=O)NCC3CCCO3)n2)c1 (stereo not drawn)	?	3.5%	15.8µM*	-10.3%	?	nt
CC(C)(C)n1ncc2c(=O)n(CC(=O)NCc3ccccc3)cnc21	8.8%	0.6%	20µM*	-6.5%	nt	nt
O=C(CN1C(=O)NC2(CCCCCC2)C1=O)c1ccc2c(c1)OCCO2	10µM*	-9.2%	-26.2%	-15.0%	?	>57
OCc1nc2ccccc2n1CC(O)Cn1ccc2ccccc21 (stereo not drawn)	9.4%	-2.1%	-0.2%	-28.7%	-10.4%	>57
COc1ccccc1CNc1nc(-c2ccccc2OC)nc2ccccc12	19.5%	?	-4.0%[2.29 µM]	3.98µM*	31.6µM*	nt
Oc1ccc(-c2[nH]ncc2-c2cccc3cccnc23)c(O)c1	8.2%	-5.2%	-0.7%	5.7%	25.9%	5.88*
Sc1ccc2ccccc2c1CNCc1ccccc1	6.1%[11.4 µM]	-14.9%[11.4 µM]	2.5%[11.4 µM]	3.9%[11.4 µM]	-1.6%[11.4 µM]	nt
O=C(COc1ccc(Cl)cc1Cl)NC1CCSC1=O (stereo not drawn)	-2.3%	1.8%	25.1µM*	5.6%	-4.6%[11.4 µM]	nt
COc1ccc2[nH]cc(CCNc3nc(-c4ccoc4)nc4ccccc34)c2c1	-8.2%	-6.5%	0.4%[2.29 µM]	3.98µM*	nt	nt
O=C(Oc1ccc(-c2cn3c(n2)SCC3)cc1)c1ccccc1	21.5%	-22.3%	12.6µM*	63.8%	5.4%	nt
C[C@@H]1C=C[C@](Cc2ccccc2)(C(=O)NCCN2CCOCC2)N1C(=O)c1ccccc1	15.8µM*	-8.3%	nt	1.8%	?	nt
CC[C@]1(O)C[C@@H]2CN(CCc3c([nH]c4ccccc34)[C@](C(=O)OC)(c3cc4c(cc3OC)N(C)[C@H]3[C@](O)(C(=O)OC)[C@@H](C(=O)OC)[C@@]5(CC)C=CCN6CC[C@@]43[C@@H]65)C2)C1	5.6%	?	-3.7%	?	5.1%	nt
CC(=O)/C=C\C1[C@]2(C)CCCC(C)(C)C2CC[C@@]1(C)O (stereo partly drawn)	nt	-3.2%	nt	nt	nt	nt
CCn1c(C(=O)NCCCc2ccccc2)cc2sccc21	-59.4%	20µM*	nt	nt	?	nt
O=C(CN1CC(c2ccccc2)CC1=O)Nc1ccc2c(c1)OCO2 (stereo not drawn)	?	0.1%	-3.6%	25.1µM*	?	nt
Cc1ccc(NC(=O)CN(c2cc(C)cc(C)c2)S(=O)(=O)c2c(C)noc2C)nc1	20µM*	-2.4%	0.0%	-8.4%	?	nt
O=C1[C@@H]2[C@@H](C(=O)N1c1ccc(OCc3ccccc3)cc1)[C@@H]1c3ccccc3[C@@H]2[n+]2ccccc21	4.9%[11.4 µM]	-0.7%[11.4 µM]	1.3%[11.4 µM]	-16.2%[11.4 µM]	-0.6%[11.4 µM]	nt
CCC(C)NC(=O)NC1C(NC(=O)NC(C)CC)N(C)C(=O)N1C (stereo not drawn)	-5.7%	6.5%	nt	nt	-2.4%	nt
